In PubChem BioAssay AID588689 (Southern Research Specialized Biocontainment Screening …, 2011):
The whole screen tested about 340,000 compounds, of which about 1,000 (0.29%) were called active. Rule as the data show it: inconclusive = inhibition above about 29% without an active follow-up result; inactive = below that. These entries were drawn from the full list. Potency and affinity values are given separately.

Biological target: Genome polyprotein (Dengue virus type 2 (strain 16681-PDK53)) (UniProt P29991)
Assay: flavivirus cap methylation enzyme inhibition – biochemical, confirmation dose response, primary screen (AID 588689)
Details: Dengue-2 NS5 methyltransferase capping enzyme assay, at 25 µM, stronger effect = higher value
[1] = measured here: pilot screen replicate inhibition

| Compound | inhibition | inhibition [1] |
| --- | --- | --- |
| Cc1cccc(N(CC(O)CN2CCOCC2)S(=O)(=O)c2ccccc2)c1 (stereo not given) | 0% (inactive) | – |
| Cc1cc(-c2ccccc2N)n[nH]1 | -5.29% (inactive) | – |
| CCN(C(=O)COC(=O)c1ccccc1NCCO)c1cccc2ccccc12 | 6.52% (inactive) | – |
| COc1ccc(NC(=O)c2ccc(-c3ccccc3C(F)(F)F)o2)cc1 | -7.03% (inactive) | – |
| COc1cc(C2c3cc4c(cc3OC(NCCc3ccccc3)C2C)OCO4)cc(OC)c1OC (stereo not given) | -4.03% (inactive) | – |
| COc1ccc(S(N)(=O)=O)cc1C(=O)OCC(=O)Nc1sccc1C#N | -21% (inactive) | – |
| COc1ccccc1N(CC(=O)NCCSc1ccccc1)S(=O)(=O)c1ccccc1 | -5.79% (inactive) | – |
| O=C(CSc1ncn[nH]1)N1N=C2/C(=C/c3ccco3)CCCC2C1c1ccco1 (stereo not given) | -4.57% (inactive) | – |
| Cc1ccccc1C(=O)Nc1nnc(SC(C)C)s1 | -3.88% (inactive) | – |
| Cc1ccc(-n2nc3c(=O)n(CC(=O)NCCCc4ccccc4)nc(C)c3c2C)cc1 | -3.57% (inactive) | – |
| CC(C)(C)OC(=O)N1CCCC(C(=O)CC#N)C1 (stereo not given) | -13.4% (inactive) | – |
| CC1/C(=N/O)CC(c2ccccc2)NC1c1ccccc1 (stereo not given) | 3.42% (inactive) | – |
| COCCNc1nc(NCc2ccccc2)c2cnn(C)c2n1 | -7.24% (inactive) | – |
| CN(C)CCCN1CC(=O)N2[C@@H](Cc3c([nH]c4ccccc34)C2(C)C)C1=O | 5.89% (inactive) | – |
| COc1ccc(CCC(=O)Nc2sc(C(=O)N(C)C)c(C)c2C#N)cc1 | 2.58% (inactive) | – |
| COc1ccc(Nc2ccc(C(=O)O)cc2[N+](=O)[O-])cc1 | 3.64% (inactive) | – |
| Cc1ccc(Nc2ccc(C(=O)O)cc2[N+](=O)[O-])cc1 | 17% (inactive) | – |
| COc1ccc(C(C)=O)cc1COC(=O)CNC(=O)C1CCCCC1 | 10.9% (inactive) | – |
| Cc1cccc(-c2nnc(SCC3CNC(=O)O3)n2-c2ccc(Cl)cc2)c1 (stereo not given) | -12.5% (inactive) | – |
| CC(C)=C1C2CCC1C(C(=O)Nc1sc(C)c(-c3ccc(C(C)C)cc3)c1C(N)=O)C2C(=O)O (stereo not given) | 2.89% (inactive) | – |
| Cc1sc(NC(=O)C2C3CCC(C3)C2C(=O)O)c(C(N)=O)c1-c1ccc(C(C)(C)C)cc1 (stereo not given) | 7.13% (inactive) | – |
| Cc1sc(NC(=O)C2CCCCC2C(=O)O)c(C(N)=O)c1-c1ccccc1 (stereo not given) | -2.08% (inactive) | – |

| Compound | inhibition | inhibition [1] |
| --- | --- | --- |
| Cc1sc(NC(=O)C2C3C=CC(C3)C2C(=O)O)c(C(N)=O)c1-c1ccc(C(C)C)cc1 (stereo not given) | -5.14% (inactive) | – |
| COc1ccc(NC(=O)CN2CCN(S(=O)(=O)N(C)C)CC2)cc1 | 2.61% (inactive) | 3.63% |
| Cc1c(C(=O)c2ccc(Cl)c(Cl)c2)cnc2cc3c(cc12)OCO3 | 0.78% (inactive) | – |
| Nc1c(C(=O)O)sc2nc(-c3ccccc3)cc(-c3ccc(F)cc3)c12 | -4.6% (inactive) | – |
| Nc1c(C(=O)O)sc2nc(-c3ccccc3)cc(-c3ccccc3)c12 | -27% (inactive) | – |
| CCOC(=O)CC1COc2ccccc2N1C(=O)c1cccc([N+](=O)[O-])c1 (stereo not given) | -0.68% (inactive) | – |
| CCOc1ccc(N2C(=O)CC(N(Cc3ccco3)C(=O)CCC(=O)O)C2=O)cc1 (stereo not given) | -7.79% (inactive) | – |
| Cc1c(C(=O)OCC(=O)NC2CC2)oc2ccc(Br)cc12 | 4.33% (inactive) | – |
| CNCc1ccccc1Sc1cc(O)ccc1O | -2.55% (inactive) | – |
| CNCc1ccccc1Sc1cccc(O)c1 | -3.83% (inactive) | – |
| Cc1cc(NC(=O)CSc2ccccn2)cc(NC(=O)CSc2ccccn2)c1 | -6.51% (inactive) | – |
| O=C(O)c1cccc(S(=O)(=O)Nc2ccc(-c3ccccc3)cc2)c1 | -3.98% (inactive) | – |
| O=C(O)c1ccc(Cl)c(S(=O)(=O)Nc2ccc(S(=O)(=O)N3CCCC3)cc2)c1 | -5.16% (inactive) | – |
| O=C(O)c1cccc(NS(=O)(=O)c2ccc(Oc3ccc(S(=O)(=O)Nc4cccc(C(=O)O)c4)cc3)cc2)c1 | 13.8% (inactive) | – |
| O=C(O)c1ccc(Cl)c(S(=O)(=O)Nc2ccccc2Cc2ccccc2)c1 | -0.83% (inactive) | – |
| O=C(O)c1ccc(NS(=O)(=O)c2cc(Cl)ccc2Cl)cc1 | -2.78% (inactive) | – |
| O=C1c2ccccc2C(=O)c2cc(S(=O)(=O)Nc3ccccc3)ccc21 | -0.73% (inactive) | – |
| O=C(O)c1ccc(F)c(S(=O)(=O)Nc2ccccc2Cl)c1 | 4.09% (inactive) | – |
| O=C(O)c1cccc(NS(=O)(=O)c2ccc3c(c2)C(=O)c2ccccc2C3=O)c1 | 16.2% (inactive) | – |
| CC1(C)C2CCC1(CS(=O)(=O)NCc1ccc(C(F)(F)F)cc1)C(=O)C2 (stereo not given) | -2.61% (inactive) | – |
| CCOC(=O)N1CCN(Cc2nc3ccc([N+](=O)[O-])cc3c(=O)n2-c2ccc(OC)cc2OC)CC1 | -7.83% (inactive) | – |
| Cc1ccc(C2(C)NC(=O)N(CC(=O)NNC(=O)c3cc(C)oc3C)C2=O)cc1 (stereo not given) | -2.16% (inactive) | – |

| Compound | inhibition | inhibition [1] |
| --- | --- | --- |
| CC1CC1C(=O)N(C)CC(=O)Nc1ccccc1Br (stereo not given) | -5.16% (inactive) | – |
| Cc1cc(C(=O)OC(C)C(=O)NC2CCCCC2)c(C)o1 (stereo not given) | 3.67% (inactive) | – |
| O=C(NC1CC2CCCC(C1)N2CC(=O)N1CCCc2ccccc21)C1CCCCC1 (stereo not given) | -6.56% (inactive) | – |
| Cc1cccc(-n2cnc3sc(C)c(C)c3c2=O)c1 | 3.09% (inactive) | – |
| O=C(O)c1ccc(COc2ccccc2/C=C2/NC(=O)N(c3cccc(Cl)c3)C2=O)cc1 | 6.55% (inactive) | – |
| O=C1NC(=S)N/C1=C\c1ccccc1OCc1ccc(C(=O)O)cc1 | -6.96% (inactive) | – |
| COC(=O)c1ccc(COc2ccc(/C=N/Nc3cccc(C(=O)O)c3)cc2)cc1 | 8.5% (inactive) | – |
| COc1cc(/C=C2/NC(=O)NC2=O)cc(Br)c1OCc1ccc(C(=O)O)cc1 | -4.44% (inactive) | – |
| C=CCc1cc(C=O)cc(OC)c1OCc1ccc(C(=O)O)cc1 | -5.83% (inactive) | – |
| CN1C(=O)S/C(=C\c2ccccc2OCc2ccc(C(=O)O)cc2)C1=O | 2.95% (inactive) | – |
| O=C(O)c1ccc(COc2ccc(CO)cc2Cl)cc1 | -1.37% (inactive) | – |
| COC(=O)c1ccc(COc2ccccc2/C=N/NS(=O)(=O)c2ccccc2)cc1 | -8.06% (inactive) | – |
| Cc1cccc(C(=O)OCC(=O)Nc2c(C)n(C)n(-c3ccccc3)c2=O)c1O | -4.38% (inactive) | – |
| N#Cc1ccc(NC(=O)c2sc3cc(C(F)(F)F)cnc3c2-c2cccs2)cc1 | -3.46% (inactive) | – |
| CC(C)CN(C(=O)c1ccc(N2CCCC2=O)cc1)C1CCS(=O)(=O)C1 (stereo not given) | 2.16% (inactive) | – |
| COc1ccc(N(C(=O)c2ccco2)C(C(=O)NC2CCCC2)c2ccc(OC)c(OC)c2)cc1 (stereo not given) | -4.04% (inactive) | – |
| N#Cc1ccc2ccn(CC(=O)NCc3ccco3)c2c1 | -5.46% (inactive) | – |
| O=C(CCn1cnc2ccccc2c1=O)Nc1ccc(Cl)c(Cl)c1 | 1.31% (inactive) | – |
| COc1cccc(/C=C/c2ccccn2)c1O | -0.77% (inactive) | – |
| CCOc1ccccc1/C=C\c1nc(O)c([N+](=O)[O-])c(=O)[nH]1 | 5.29% (inactive) | – |
| COc1cccc(/C=N/Nc2ccc([N+](=O)[O-])cc2)c1O | -38.8% (inactive) | – |
| O=C(COc1ccccc1/C=C\c1nc(O)c([N+](=O)[O-])c(=O)[nH]1)Nc1ccccc1 | 2.19% (inactive) | – |

| Compound | inhibition | inhibition [1] |
| --- | --- | --- |
| CCCCCCSc1cc(-c2nc3cc(C)ccn3c2NC2CCCCC2)ccc1OC | -8.81% (inactive) | – |
| O=C(c1ccc(Cn2c(=O)[nH]c3ccsc3c2=O)cc1)N1CCN(c2ccccc2)CC1 | -1.16% (inactive) | – |
| COc1ccc(CN(C)C(=O)c2cccc(NS(=O)(=O)c3ccccc3)c2)c(OC)c1 | 0.32% (inactive) | – |
| O=C(CN(c1ccc(F)cc1)S(=O)(=O)c1ccccc1)NC1CCCCCC1 | 0% (inactive) | – |
| Cc1ccc(/C=C/c2nc3sc(C(=O)O)c(C)c3c(=O)[nH]2)cc1[N+](=O)[O-] | -2.44% (inactive) | – |
| COc1cccc(CNC(=O)Cn2ccc3cc(S(=O)(=O)N4CCCC4)ccc32)c1 | -0.45% (inactive) | – |
| COc1ccc(N(C(=O)Cn2nnc(-c3ccc(Cl)cc3)n2)C(C(=O)NCC2CCCO2)c2ccncc2)cc1 (stereo not given) | -2.22% (inactive) | – |
| COc1ccc(/C=N/NC(=O)c2nn(-c3ccccc3)c(=O)c3c(N)scc23)cc1 | 50% (inactive) | – |
| CCOC(=O)c1nn(-c2ccccc2)c(=O)c2c(N)scc12 | 7.81% (inactive) | – |
| COc1ccc(/C=N/NC(=O)c2nn(-c3ccc(Cl)cc3)c(=O)c3c(N)scc23)cc1 | 65.9% (inactive) | 10.3% |
| CCOC(=O)c1nn(-c2ccc(C)cc2)c(=O)c2c(N)scc12 | 12.4% (inactive) | – |
| Cc1ccc2c(c1)NC(=O)c1cccnc1N2 | -0.54% (inactive) | – |
| Cc1nnc(SC(C)C(=O)N(C)C2CCCCC2)n1N (stereo not given) | -0.37% (inactive) | – |
| CCOc1cc(C(=O)NCCC(=O)N2CCC3(CC2)NCCc2[nH]cnc23)cc(OCC)c1OCC | -6.21% (inactive) | – |
| CCCCN1CC[C@H]2C=CC[C@@H](C(=O)N3CCN(c4ccccc4)CC3)[C@H]2C1=O | -5.46% (inactive) | – |
| Cc1ccc(-n2nc(CN3CCOCC3)c(-c3ccccc3)c2N)cc1Cl | -2.18% (inactive) | – |
| O=Cc1cc(N=Nc2ccc(S(=O)(=O)O)cc2)ccc1O | 14.6% (inactive) | – |
| O=Cc1cc(N=Nc2ccccc2Cl)ccc1O | 11.1% (inactive) | – |
| COc1ccc(/C=C2/C(=O)N(c3c(F)c(F)c(F)c(F)c3F)N=C2C)cc1 | 27.1% (inactive) | – |
| CCOC(=O)c1sc(Nc2ccc(OCC)cc2)nc1C | -9.95% (inactive) | – |
| Cc1ccc(NC(=C(C#N)C#N)c2ccccc2)cc1 | 6.86% (inactive) | – |
| O=C1C(=O)N(CCCn2ccnc2)C(c2ccc([N+](=O)[O-])cc2)/C1=C(\O)c1ccc2c(c1)OCCO2 (stereo not given) | -1.86% (inactive) | – |
